Measurements as given in PubChem BioAssay AID926 (National Center for Advancing Translational Sciences (NCATS), 2007).
Values joined by “and” are separate entries in the source; they are usually repeats but may differ in a detail not shown here. Equal entries are not always repeated. Out of some 73,000 compounds screened, about 350 (0.48%) were called active. Not shown: some 17% with an inconclusive outcome. The call rests on the fitted dose curve; in most records, active means well fitted activation curve with a large enough effect in the main read-out, with a control signal flat (not every such curve was filed as active); inconclusive means small, poorly fitted or top-dose-only effect, or a change in a side signal; inactive means no such curve, though single readings can be large or run the other way; reference of the percent scale not stated here. The list comes from a sample in which actives are over-represented; it also holds similar structures and randomly drawn compounds.

Columns and labels:
[1] = qHTS Assay for Agonists of the Thyroid Stimulating Hormone Receptor; settings: HEK293-CNG-TSHR cells, membrane potential dye, cAMP; measured here: parental cells max response
Method in brief: (§1)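 HEK 293 cells stably expressing TSHR and a cAMP-gated CNG channel; parental CNG-only cells as counterscreen. Cells preloaded 60 min with membrane potential dye plus 100 uM RO 20-1724, then compound 30 min; fluorescence read at 590 nm.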

[2] = target: Thyrotropin receptor (Homo sapiens) (UniProt P16473); assay: as above; settings: HEK293-CNG-TSHR cells (CNG channel as cAMP sensor), membrane potential dye, cAMP; series mostly up to 57.1 µM
Sequence of Thyrotropin receptor (Homo sapiens) (P16473 whole entry, looked up): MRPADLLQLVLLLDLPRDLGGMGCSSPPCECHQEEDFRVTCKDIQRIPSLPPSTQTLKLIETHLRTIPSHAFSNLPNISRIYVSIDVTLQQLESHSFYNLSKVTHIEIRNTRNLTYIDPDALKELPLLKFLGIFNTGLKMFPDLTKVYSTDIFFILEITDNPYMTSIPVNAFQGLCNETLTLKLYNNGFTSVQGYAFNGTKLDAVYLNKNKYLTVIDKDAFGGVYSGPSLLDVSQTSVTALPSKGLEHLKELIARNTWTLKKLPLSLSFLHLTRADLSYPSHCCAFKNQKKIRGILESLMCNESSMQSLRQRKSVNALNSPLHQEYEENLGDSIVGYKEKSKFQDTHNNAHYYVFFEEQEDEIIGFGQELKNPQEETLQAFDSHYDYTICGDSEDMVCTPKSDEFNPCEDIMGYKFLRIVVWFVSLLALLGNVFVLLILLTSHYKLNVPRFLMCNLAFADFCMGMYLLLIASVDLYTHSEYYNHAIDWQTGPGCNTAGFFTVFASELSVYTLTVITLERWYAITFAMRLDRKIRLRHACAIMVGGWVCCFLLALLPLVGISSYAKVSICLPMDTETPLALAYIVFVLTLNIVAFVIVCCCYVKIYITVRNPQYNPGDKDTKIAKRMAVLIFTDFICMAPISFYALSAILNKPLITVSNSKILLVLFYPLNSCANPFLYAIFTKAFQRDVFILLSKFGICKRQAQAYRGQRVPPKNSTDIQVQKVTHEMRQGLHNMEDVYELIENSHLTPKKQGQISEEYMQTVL
Method in brief: as §1
Potency means the concentration at half of the fitted maximal effect.

Row | Structure (SMILES) | activation [1] | activation [2] | Potency [2]
1 | CCC(Sc1nncn1C)C(=O)Nc1nnc(-c2ccc(Cl)cc2)s1 (stereo unspecified) | -6.53% |  | inactive
2 | CC(=O)N1[C@H](C)C=C[C@]1(Cc1ccccc1)C(=O)NCc1ccccn1 | 7.85% |  | inactive
3 | COC(=O)C(C(=O)OC)[C@@H]1CCCC(=O)C1 | 4.23% | -9.31% [at 11.4 µM] (inactive) | 
4 | CCOC(=O)[C@]1(C(/C=C/c2ccco2)NC(=O)OC)CCCC1=O (stereo partly specified) | 0.322% | 14% [at 11.4 µM] (inactive) | 
5 | Cc1ccccc1NC(=O)NCc1ccco1 | 1.97% |  | inactive
6 | CCOC(=O)c1cnc(-n2nc(C)cc2C)nc1-n1nc(C)cc1C | 1.88% |  | 3.16 µM (active)
7 | CC1(C)S[C@@H]2[C@@H](NC(=O)[C@@H](N)c3ccccc3)C(=O)N2[C@H]1C(=O)O | -1.13% |  | inactive
8 | O=C(CC1Nc2ccccc2NC1=O)Nc1ccccc1 (stereo unspecified) | -1.43% |  | inactive
9 | Cn1c(=O)n2n(c1=O)[C@H]1[C@H](O)[C@H]3O[C@H]3C(=O)[C@H]1CC2 | 0.42% | -7.07% [at 11.4 µM] (inactive) | 
10 | CCCn1c(C)nc2c(NCCCCN(CC)CC)nc(C)nc21 | 4.8% |  | inactive
11 | CCOC(=O)c1cnc(-n2nc(C)cc2C)nc1Nc1cccc(C(C)=O)c1 | 16.9% |  | inactive
12 | Cn1nc(-c2ccc(N3CCOCC3)c(NC(=O)c3ccccc3)c2)c2ccccc2c1=O | 29.3% |  | 25.1 µM (active)
13 | CN1CCN(c2ncc3nc(-c4ccc(Cl)cc4)c(=O)n(-c4ccccc4)c3n2)CC1 | -23% |  | inactive
14 | O=C1C[C@@H](O)[C@@H](O)[C@H]2[C@@H]3C(=O)N(Cc4ccc5c(c4)OCO5)C(=O)[C@@H]3CC[C@H]12 | 0.478% and -2.17% | 1.51% [at 11.4 µM] (inactive) and -4.05% [at 11.4 µM] (inactive) | 
15 | CCOC(=O)c1cnc2sccn2c1=O | 5.11% |  | inactive
16 | CCn1cc(NC(=O)Nc2ccc(OC)c(OC)c2)c(C(N)=O)n1 | 0.163% |  | inactive
17 | CCN(CC)CCCCn1c(-c2ccccc2)nc2c(N3CCOCC3)nc(C)nc21 | 25% |  | inactive
18 | O=C(COC(=O)CCC(=O)c1cccs1)NCc1ccco1 | 10.5% |  | inactive
19 | O=C(Cn1nnc(-c2ccccc2)n1)NCc1ccc2c(c1)OCO2 | 12.1% |  | inactive
20 | O=C(C1CCN(CC2CCCCC2)CC1)N1CCCC1 | 16.6% |  | inactive
21 | CC(C)[C@@H](OCc1ccccc1)[C@H](C)/C=N\OC[C@@H](C)[C@H](OCc1ccccc1)C(C)C | 2.03% | 1.85% [at 11.4 µM] (inactive) | 
22 | O=C(O)CS(=O)c1ccc2c3c(cccc13)C(=O)c1ccccc1-2 (stereo unspecified) | -9.79% | -5.26% [at 11.4 µM] (inactive) | 
23 | COC(=O)c1cn(-c2ccccc2)nc1-c1cccnc1 | 9.42% |  | inactive
24 | O=C(Cl)c1ccccc1[N+](=O)[O-] | 27% |  | inactive
25 | Cc1ccc(NC(=O)N2CCC(C(=O)NCc3ccc(F)cc3)CC2)cc1 | -2.62% |  | inactive
26 | Cc1cc(NS(=O)(=O)c2ccccc2)no1 | 1.38% |  | inactive
27 | COc1ccc(-c2nc(-c3ccccc3)no2)c(OC)c1 | 7.25% |  | inactive

Row | Structure (SMILES) | activation [1] | activation [2] | Potency [2]
28 | CSc1ccc(Cl)c(C(=O)OCC(=O)N2CC(C)OC(C)C2)c1 (stereo unspecified) | 6.62% |  | inactive
29 | CN(C)CCCCNC(=O)c1ccc(Cc2nc3ccccc3[nH]2)cc1 | 3.13% |  | inactive
30 | CCc1ccccc1N(CC(=O)NCCSCc1ccco1)S(C)(=O)=O | 6.61% | 16.8% [at 11.4 µM] (inactive) | 
31 | Cc1cccc2c1N(CC(=O)OC(C)C)C(=O)C2=O | -9.41% | -2.45% [at 11.4 µM] (inactive) | 
32 | Cc1cc2nc3c(=O)[nH]c(=O)nc-3n(C[C@H](O)[C@H](O)[C@H](O)CO)c2cc1C | 35.7% |  | inactive
33 | COc1ccc(-c2nnc(SC(=O)N3c4ccccc4Sc4ccccc43)o2)cc1 | -13.7% | -19.2% [at 11.4 µM] (inactive) | 
34 | O=C(O)c1cc(S(=O)(=O)N2CCCCCC2)c(Cl)cc1Cl | 9.56% | 12.9% [at 11.4 µM] (inactive) | 
35 | O=C1OC(NC(=O)c2ccccc2)C(N2CCOCC2)=C1Cl (stereo unspecified) | 4.11% |  | inactive
36 | COc1ccc(COC(=O)N/N=C2/C[C@@H](O)[C@@H](O)[C@@H]3[C@@H]4C(=O)N([C@@H](C)c5ccccc5)C(=O)[C@H]4CC[C@@H]23)cc1 | -0.62% | 0.427% [at 11.4 µM] (inactive) | 
37 | CCCCNc1nc2c(c(=O)[nH]c(=O)n2C)n1CCOc1ccccc1 | 0.873% |  | inactive
38 | Cc1ccc2nc(CC(=O)c3ccc4ccccc4c3)c(=O)[nH]c2c1 | 22.3% | 4.8% [at 11.4 µM] (inactive) | 
39 | COc1cc(Cl)c(S(=O)(=O)n2cnc(C)c2)cc1Cl | 12.1% | 13.5% [at 11.4 µM] (inactive) | 
40 | CC1(C)OC(C(O)(c2ccccc2)c2ccccc2)C(C(O)(c2ccccc2)c2ccccc2)O1 (stereo unspecified) | 25.8% | 15.4% [at 11.4 µM] (inactive) | 
41 | CC(C)N(CCNC(=O)c1ccc(-n2c(=O)c(=O)[nH]c3ccccc32)cc1)C(C)C | -3.64% |  | inactive
42 | COC(=O)C1(C)C=CCN1C(=O)c1ccccc1 (stereo unspecified) | 22% |  | inactive
43 | N#Cc1cccc(CSc2nnc(CCCO)n2-c2ccccc2)c1 | -1.39% |  | inactive
44 | O=C(O)CCC(=O)N(Cc1cccs1)Cc1cccs1 | 4.58% |  | inactive
45 | O=C(O)CCC(=O)NCc1ccc2[nH]c3c(c2c1)CCCC3 | -0.484% |  | inactive
46 | COC(=O)[C@@]1(C)C=C[C@@H](Cc2ccccc2)N1C(C)=O | 15.2% |  | inactive
47 | O=C(O)c1ccc(Cl)c(S(=O)(=O)Nc2ccccc2Cl)c1 | 5.29% |  | inactive
48 | O=C(CC(Cc1ccccc1)C(=O)O)NCCc1ccc2c(c1)OCO2 (stereo unspecified) | 9.45% |  | inactive
49 | O=C1[C@H]2[C@H]3[C@H](O)[C@H](O)C/C(=N/OCc4ccccc4)[C@H]3CC[C@@H]2C(=O)N1Cc1ccccc1 | -2.25% | -22.5% [at 11.4 µM] (inactive) | 
50 | Cn1c(=O)c(-c2ccccc2)nc2cnc(N3CCNCC3)nc21 | 4.18% |  | inactive
51 | C[C@@H]1/C=C\CC(=O)OC[C@H]2O[C@@H](C=C[C@@H]2O)[C@H](C)/C=C\CC(=O)OC[C@H]2O[C@H]1C=C[C@@H]2O | -6.65% | -3.42% [at 11.4 µM] (inactive) | 
52 | COc1ccc(/C=C/NC(=O)c2ccc(OC)cc2)cc1 | -3.02% | -7.55% [at 11.4 µM] (inactive) | 
53 | CN1CCC(CNC(=O)c2ccc(-n3c(=O)c(=O)[nH]c4ccccc43)cc2)CC1 | -0.798% |  | inactive
